RE007 growth inh: qHTS Assay for Inhibitors of the HIV-1 protein Vpr. Potency, µM (titrated, usually from 92.2 µM), for inactives: top-dose activity change, negative = less growth, most hits filed as inhibitors. AID 651644, 2012. S. pombe RE007 Vpr strain, BacTiter-Glo ATP luminescence, 24 h. 360,000 compounds, 0.21% hits; active = well fitted falling curve with a large enough effect; inconclusive = small, poorly fitted or top-dose-only effect; inactive = no such curve, though single readings can be large or run the other way; note: nearly all actives have a fitted effect of over 50% in size
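Fission yeast RE007 carrying one integrated HIV-1 vpr copy, seeded at OD 0.01 in PMG+AL medium with 23 nL pinned compound. Grown 24 h at 30 degrees; viability read by BacTiter-Glo luminescence after 5 min.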
TbPYK inhibitor: qHTS of Trypanosoma Brucei Inhibitors. AID 624173, 2012. Potency, µM (titrated, usually from 76.8 µM), for the others: at the top dose activity, negative = inhibition, actives largely listed as inhibitors. TbPYK enzyme, Kinase-Glo Plus ATP luminescence, 45 min. 410,000 compounds, 0.12% hits; note: nearly all actives have a fitted effect of over 50% in size
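Readout: single end-point luminescence (Kinase-Glo Plus, 10 min). Reaction conditions were TbPYK/substrate plus 130 uM ADP, 45 min at RT, pH 7.2 TEA buffer. No-enzyme wells served as controls, and data were normalized before concentration-response fitting.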
AMA1-RON2 inh: qHTS for Inhibitors of AMA1-RON; Towards Development of Antimalarial Drug Lead: Primary Screen. AlphaScreen AMA1-biotinylated RON2 peptide binding. Potency, µM (titrated, usually from 58.2 µM), for inactives: at the highest dose activity change, negative = inhibition, usual class: inhibitors. 360,000 compounds, 0.2% hits. AID 720542, 2013;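 note: 0% = vehicle wells and -100% = peptide control; nearly all actives have a fitted effect of over 45% in size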
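AMA1 (3D7) with his tag at 25 nM final met compounds first, then biotinylated RON2 peptide at 25 nM; detection used donor plus acceptor beads, 10 µg/mL apiece, read by AlphaScreen after 30 min at room temperature.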
LmPK inhibitor: qHTS Assay for Inhibitors of Leishmania Mexicana Pyruvate Kinase (LmPK); 290,000 compounds, 0.37% hits; AID 1721, 2009; Q27686; Potency, µM (series often up to 57.5 µM), for inactives: at the top dose activity change, negative = inhibition, most hits filed as inhibitors; purified LmPK, Kinase-Glo ATP luminescence, 1 h
Target sequence (Q27686 whole entry, looked up): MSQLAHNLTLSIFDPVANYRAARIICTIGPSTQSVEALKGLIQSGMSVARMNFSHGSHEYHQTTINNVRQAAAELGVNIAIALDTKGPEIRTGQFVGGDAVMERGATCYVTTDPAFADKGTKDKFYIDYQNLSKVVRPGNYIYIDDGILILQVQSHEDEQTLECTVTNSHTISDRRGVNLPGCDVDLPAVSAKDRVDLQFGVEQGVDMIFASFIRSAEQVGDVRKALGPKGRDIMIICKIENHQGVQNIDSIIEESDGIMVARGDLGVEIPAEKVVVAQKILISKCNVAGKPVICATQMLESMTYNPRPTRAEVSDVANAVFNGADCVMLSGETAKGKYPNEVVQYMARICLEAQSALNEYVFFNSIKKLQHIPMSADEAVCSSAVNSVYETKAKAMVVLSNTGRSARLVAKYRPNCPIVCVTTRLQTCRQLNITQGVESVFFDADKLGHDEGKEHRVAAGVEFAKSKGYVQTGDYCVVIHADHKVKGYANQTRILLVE
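Screened at intermediate enzyme activity to detect both inhibitors and activators: LmPK at 0.1 nM, with a 0.5 nM enzyme column as activation reference. PEP 0.5 mM, ADP 0.1 mM; ATP detected by luminescence after 1 h.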
Starred values were filed as active, the others as inactive; ? = inconclusive; nt = no result given. A selection: hits, their analogues and other compounds. The true share with any hit is near 0.68%. Unless noted, calls come from the whole dose curve; as a rule, active = well fitted curve in the direction sought with a large enough effect; inconclusive = small, poorly fitted or top-dose-only effect, or another doubt; inactive = no such curve, though single readings can be large; an effect the other way counts as inactive or inconclusive. Unless noted, % is set by controls: 0 for no effect and ±100 for the full control effect; potency is the fitted concentration of half-maximal effect.

SMILES	RE007 growth inh	TbPYK inhibitor	AMA1-RON2 inh	LmPK inhibitor
CC(=O)N1CCc2c(sc3c2c(=O)n(-c2ccccc2C)c(=O)n3Cc2cccc(F)c2)C1	nt	-3%	nt	nt
O=C(NCCOCCOCCNC(=O)c1ccccc1)c1ccccc1	3%	-3%	0%	-1%
CC1CCN(C2CC(=O)N(c3ccccc3)C2=O)CC1 (stereo not given)	20µM*	-2%	-1%	0%
Cc1ccc(C(=O)/C=C/c2ccccc2[N+](=O)[O-])cc1	3%	2%	-23%	-3%
Cc1nn(C)c(C(=O)Nc2ccc3c(c2)OCO3)c1[N+](=O)[O-]	-3%	-8%	29%	-10%
COC(=O)C(CC(=O)c1ccc(Br)cc1)n1ccnc1 (stereo not given)	nt	nt	nt	10µM*
Cc1ccc2nc(-c3ccc4c(c3)OCCO4)cn2c1	?	-11%	6%	14µM*
O=C(O)CNC(=O)CC1S/C(=N/N=C2\CSC(=O)N2)NC1=O (stereo not given)	10%	-2%	40µM*	27%
COc1cccc(N2C(=O)CC(c3c[nH]c4ccccc34)C2=O)c1 (stereo not given)	-20%	-12%	-10%	1%
O=C(O)c1ccc(N2C(=O)CC(N3CCC(c4nc5ccccc5[nH]4)CC3)C2=O)cc1 (stereo not given)	0%	-12%	37%	0%
O=C(O)c1ccc(/C=N/N2CCN(C3c4ccccc4-c4ccccc43)CC2)cc1	17%	-15%	-7%	22µM*
CC(C)CNC(C(=O)Nc1ccc([N+](=O)[O-])cc1Br)c1ccccc1 (stereo not given)	-6%	4%	-2%	0%
Cc1ccc(C(=O)Nc2nc3ccc(S(C)(=O)=O)cc3s2)o1	?	-17%	4%	14µM*
C(=N\Nc1nn2cnnc2c2ccccc12)/c1ccco1	1%	0%	72%	-4%
COCc1cc(CN2CCCC2)c(O)c2ncccc12	-7%	3%	9.5µM*	6%
Clc1ccccc1-c1nc(-c2ccc(Br)o2)no1	-17%	-8%	8%	1%
O=C(/C=C/Nc1ccccc1)c1ccccc1	?	-22%	5%	7.9µM*
Cc1ccc(-n2nc3c(n2)/C(=N/O)CC/C3=N\O)cc1	?	-14%	-4%	14µM*
N/C(=N\OC(=O)c1ccccc1Cl)c1ccccc1	-21%	-17%	23%	14µM*
CCN1/C(=C2\C(=O)N(C)C(=S)N2c2ccccc2)C=Cc2ccccc21	-28%	?	?	18µM*
CCN(CC)c1ccc2nc3ccccc3[n+](CC)c2c1	2.8µM*	?	?	?
CCCOc1ccc(C2C(=O)N(C3CCCCC3)CC(=O)N2CCc2ccccc2)cc1OC (stereo not given)	nt	-1%	nt	nt
CCc1cc(-c2n[nH]c(=S)n2-c2cccc(C)c2)cs1	5%	11µM*	47%	4.5µM*
CCc1noc(C)c1C(=O)NNC(=O)c1ccc(Br)cc1	-22%	3%	14%	nt
COc1cc(NC(=O)CN2CC(c3ccccc3)CC2=O)cc(OC)c1 (stereo not given)	-8%	-8%	0%	2%
SMILES	RE007 growth inh	TbPYK inhibitor	AMA1-RON2 inh	LmPK inhibitor
c1cc2c(cc1C1=NNC(=NC3CC3)SC1)OCCO2	?	?	76%	11µM*
Cc1ccc(NC(=O)Cn2c(=O)c3ccccc3n3nncc23)cc1	nt	8%	nt	nt
N#Cc1cc2c(nc1SCC(=O)NCc1ccc3c(c1)OCO3)CCCCC2	-8%	1%	-1%	2%
O=C1C=CC(=O)C(C2=C3C(=O)N(CCc4ccccc4)CC(=O)N3CCC2)=C1	-11%	2.5µM*	-6%	?
O=C(CSc1ccc(-c2ccccn2)nn1)NCc1ccc(Cl)cc1	-19%	5%	14µM*	-12%
CCc1ccccc1N1CSC2=C(C#N)C(c3ccccc3F)CC(=O)N2C1 (stereo not given)	-14%	8.9µM*	25%	14%
COc1cc(/C=N/Nc2nc3ccccc3[nH]c2=O)ccc1O	-2%	0%	-3%	-6%
COc1ccc(/C=C/c2nc3ccccc3n2C)cc1	32µM*	?	0%	18µM*
COc1ccc(C(=O)/C(=C/O)N=Nc2ccc(F)cc2)cc1	-48%	-25%	-14%	-2%
c1nc(N2CCCC2)c2[nH]cnc2n1	2%	-3%	-14%	4%
CCCCCCN1C=CC(=C2C(=O)c3ccccc3C2=O)C=C1	-14%	-2%	-6%	?
O=C1C(=Cc2ccccn2)CCc2ccccc21	?	?	14%	nt
COc1ccc(CNC(=O)[C@H](C)NC(=O)C2CCN(S(=O)(=O)c3ccccc3)CC2)cc1	-12%	-2%	-1%	3%
O=C(CCC(=O)Nc1ccc(F)cc1)N/N=C/c1ccc(Br)cc1	4%	-2%	-2%	8%
CCN1C=CC(=C2C(=O)c3ccccc3C2=O)C=C1	?	?	-10%	13µM*
COc1ccccc1-c1nc(-c2ccccn2)no1	?	?	55%	4.5µM*
COc1nc(OCCNS(=O)(=O)c2ccc(C)cc2)nc(N(C)C)n1	10%	26%	0%	0%
CC(C)Cn1c(-c2nn(C)cc2Cl)n[nH]c1=S	11%	?	0%	13µM*
CCCCNC(=O)C1CC(=O)N(CCc2ccc(C)cc2)C1 (stereo not given)	16%	0%	-8%	7%
CCOC(=O)c1cc2c(=Cc3ccc(N(C)C)cc3)c3ccccc3n2[n+]1C	?	-30%	20µM*	nt
COC(=O)C(CC(=O)c1ccc(C)cc1)n1nc(C)cc1C (stereo not given)	-12%	-3%	-2%	0%
Cc1ccc(N=N/C(=C\O)C(=O)c2ccncc2)cc1	20µM*	0%	-4%	10%
COc1ccc(-c2n[nH]c(=S)n2-c2cc(OC)ccc2OC)cc1	6%	2.8µM*	71%	3.5µM*
Cc1cc2c(=Cc3ccc(N(C)C)cc3)c3ccccc3n2[n+]1C	0%	-19%	?	nt
CC1CCC/C(=C\c2ccc(O)cc2)C1=O (stereo not given)	?	2%	1%	nt
SMILES	RE007 growth inh	TbPYK inhibitor	AMA1-RON2 inh	LmPK inhibitor
Cc1cc(O)c(CN(C)C)c2c1C(=O)/C(=C/c1ccco1)O2	1%	-17%	6%	-1%
O=C(CCl)c1ccc2c(c1)CCN2C(=O)C1CCCCC1	11µM*	-3%	-4%	1%
C/C(=C\C(=O)Nc1cscc1C)C(=O)O	3%	-4%	1%	0%
Cc1cc(O)c(C=O)c2c1C(=O)Oc1c(CO)c(O)c3c(c1O2)C(O)OC3=O (stereo not given)	4%	2%	1.1µM*	-7%
Cc1ccc(S(=O)(=O)Nc2ccc(Br)cc2C(NCC(=O)O)c2ccccc2)cc1 (stereo not given)	7%	-1%	80%	10%
COc1cccc(CNC(=O)Cc2ccc(NC(=O)C3=C(C)OCCS3)cc2)c1	1%	2%	-1%	-16%
Cc1csc(NC(=O)c2sccc2C)n1	-27%	-28%	5%	14µM*
O=C(O)/C=C/C(=O)Nc1ccccc1C(=O)OCC(=O)c1ccc2c(c1)OCCO2	16%	-6%	6%	-22%

Bioassay records deposited in PubChem BioAssay by National Center for Advancing Translational Sciences (NCATS).
